Data published in PubChem BioAssay AID1851 (National Center for Advancing Translational Sciences (NCATS), 2009).
The campaign covered roughly 16,000 compounds. About 4,000 (25%) were called active. Inconclusive results (about 26%) are left out. Calls come from the whole dose curve; as a rule, active = well fitted curve in the direction sought with a large enough effect; inconclusive = small, poorly fitted or top-dose-only effect, or effect the other way; inactive = no such curve, though single readings can be large or run the other way. Not all results are given here.

Each compound was assayed against Cytochrome P450 2C9 (Homo sapiens) (UniProt P11712) (assay: Cytochrome panel assay with activity outcomes). Conditions: recombinant CYP, pro-luciferin dealkylation, luminescence, p450-cyp2c9; series mostly up to 57.1 µM.
Cytochrome P450 2C9 (Homo sapiens), sequence (P11712 whole entry, looked up): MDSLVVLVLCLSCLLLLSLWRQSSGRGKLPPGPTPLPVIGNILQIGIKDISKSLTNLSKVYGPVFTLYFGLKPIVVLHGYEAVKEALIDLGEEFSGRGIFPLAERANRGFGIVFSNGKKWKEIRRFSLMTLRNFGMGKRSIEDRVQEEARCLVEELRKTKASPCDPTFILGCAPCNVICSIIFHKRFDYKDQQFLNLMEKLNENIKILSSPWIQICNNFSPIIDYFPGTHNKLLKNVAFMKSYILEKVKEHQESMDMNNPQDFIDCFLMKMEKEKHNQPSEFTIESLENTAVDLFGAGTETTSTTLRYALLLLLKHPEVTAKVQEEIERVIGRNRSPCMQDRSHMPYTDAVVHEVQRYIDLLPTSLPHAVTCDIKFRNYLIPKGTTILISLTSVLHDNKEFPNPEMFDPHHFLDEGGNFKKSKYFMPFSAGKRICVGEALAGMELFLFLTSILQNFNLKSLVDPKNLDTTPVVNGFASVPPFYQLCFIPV
% is set by controls: 0 for no effect and ±100 for the full control effect.

Compound	activity, negative = inhibition	AC50
C=CCNC(=O)c1ccc2nc(-c3ccccc3)c(-c3ccccc3)nc2c1	–	14.1 µM (active)
Cc1cccc(C)c1OCC(O)CNC(C)(C)C (centres undefined)	–	inactive
CCn1ncc(/C=C/C(=O)NCc2cn(C)nc2C)c1C	–	inactive
COc1ccccc1CN1CCC2(CC1)CCN(C(C)=O)CC2	–	inactive
COc1ccccc1CN1CCCC2(CCN(C(=O)c3cnccn3)CC2)C1	–	inactive
Cc1cc(=O)[nH]c(-n2[nH]c3c(c2=O)CCCC3)n1	–	inactive
COC(=O)C1=C(C)OC(N)=C(C#N)C1C1CCCCC1 (centres undefined)	–	10 µM (active)
CCOC(=O)c1oc2ccccc2c1NC(=O)c1cc(OC)cc(OC)c1	–	14.1 µM (active)
COC(=O)N1CCC2(CC1)CN(C(=O)Nc1ccccc1)C2	–	inactive
Cc1c(Br)c([N+](=O)[O-])nn1C(C)C(=O)Nc1nccs1 (centres undefined)	–	3.55 µM (active)
COC(=O)[C@@]1(Cc2ccccc2)[C@H]2c3cc(C(=O)N4CCCC4)n(Cc4cccc5ccccc45)c3C[C@H]2CN1C(=O)c1ccccc1	–	0.251 µM (active)
CCC1(C)Cc2c(sc3nnn(CC(=O)Nc4cccc5ccccc45)c(=O)c23)CO1 (centres undefined)	–	7.94 µM (active)
Cc1cccc(-n2nnc3cnn(C)c3c2=O)c1	–	inactive
O=C1CC(NCCC2=CCCCC2)C(=O)N1c1cccc(Cl)c1Cl (centres undefined)	–	14.1 µM (active)
CCN(CC)[C@@H](C)CN1c2ccccc2Sc2ccccc21	–	inactive
COCCn1c(=O)c(-c2ccccc2)nc2cnc(Oc3ccc(OC)cc3)nc21	–	10 µM (active)
COCC(=O)N1CCC2(CC1)CN(C(=O)Nc1cccc(F)c1)C2	–	inactive
CCOC(=O)N1CCN(C(=O)c2oc3ccc(S(=O)(=O)N4CCCCC4)cc3c2C)CC1	–	10 µM (active)
COc1cccc(C(=O)N(C)c2nnc(-c3ccncc3)s2)c1	–	2 µM (active)
COc1cccc(NC(=O)COC(=O)c2nc3nccc(C)n3n2)c1	–	inactive
CCCCC(=O)NCCc1c(Cc2ccccc2)[nH]c2ccccc12	–	inactive
Cc1cc(C)cc(C(=O)N(C)[C@H](Cc2ccc(-c3ccccc3)cc2)C(=O)N[C@@H](Cc2c[nH]c3ccccc23)C(=O)O)c1	–	inactive
CC[C@@]12CCCN3CCc4c(n(c5ccccc45)[C@](O)(C(=O)OC)C1)[C@H]32	–	inactive
CCn1c(CC(=O)Nc2ccc(C)cc2)nnc1SCC(=O)NCCc1ccccc1	–	15.8 µM (active)
O=C(Nc1ccccc1)N1CCCC2(CCNCC2)C1	–	inactive
O=C(N/N=C/C=C/c1ccc([N+](=O)[O-])cc1)c1cccs1	–	inactive

Compound	activity, negative = inhibition	AC50
CCCOc1ccccc1C1CC(=O)NC(C)=C1C(=O)OCC(C)C (centres undefined)	–	1.12 µM (active)
COC(=O)C1=C(C)NC(=O)NC1c1ccsc1 (centres undefined)	–	inactive
CC(C)=CCC/C(C)=C/CO/N=C1/C[C@@H](O)[C@@H](O)[C@@H]2[C@@H]3C(=O)N(Cc4ccc5c(c4)OCO5)C(=O)[C@H]3CC[C@H]12	-26.4% [at 11.4 µM] (inactive)	–
C1CCc2nnnn2CC1	–	inactive
O=c1[nH]c(=O)n([C@@H]2C[C@H](O)[C@H](CO)O2)cc1C(F)(F)F	–	inactive
O=P(O)(CCc1ccccc1)C(O)c1ccccc1 (centres undefined)	–	inactive
Cc1ccc(-c2ccc(CCC(=O)O)n2CC2CCCO2)cc1 (centres undefined)	–	inactive
COc1ccc(N2CCN(CCNC(=O)c3c(C)cc(=O)oc3C)CC2)cc1	–	inactive
O=C(NNS(=O)(=O)c1ccc(Cl)cc1)c1cnn(-c2ccccc2)c1-n1cccc1	–	1.78 µM (active)
O=c1ccn([C@@H]2O[C@@H](COP(=O)(O)OP(=O)(O)O)[C@H](O)[C@@H]2O)c(=O)[nH]1	–	inactive
CCC(C)NC(=O)C1c2cc(OC)c(OC)cc2C(=O)N(C)C1c1cccs1 (centres undefined)	–	inactive
C[n+]1cn(CC(O)COCc2ccccc2)c2ccccc21 (centres undefined)	–	inactive
NC(=O)CN1CCOCCOCCOCCOCCOCC1	–	inactive
O=C1C2C3C=CC(C3)C2C(=O)N1/N=C/c1cn(Cc2ccc(F)cc2)c2ccccc12 (centres undefined)	–	inactive
O=c1n(CCCN2CCN(c3cccc(Cl)c3)CC2)nc2ccccn12	–	inactive
COc1ccc(-c2cc(C3CCN(c4ccc(C(C)=O)cc4[N+](=O)[O-])CC3)[nH]n2)cc1	–	7.94 µM (active)
O=C(CSCc1cccc(Br)c1)N/N=C/c1ccc2c(c1)OCO2	–	10 µM (active)
CCCNC(=O)OC[C@@H]1O[C@H](CCO/N=C\[C@@H](C)[C@H](OCc2ccccc2)C(C)C)C=C[C@@H]1Oc1ccc(OC)cc1	-22.3% [at 11.4 µM] (inactive)	–
C=CC(=O)NC(NC(=O)C=C)c1ccc(Br)cc1	–	inactive
O=C(c1ccco1)N1CCC2(CC1)CCN(c1ccccc1)CC2	–	inactive
CC(C)c1ccc2nc3sc(C(=O)N4CCc5ccccc5C4)c(N)c3cc2c1	–	4.47 µM (active)
C=CCNC(=O)CC(=O)N/N=C/c1cccc(Br)c1	–	inactive
CCC(=O)OCc1c(C(F)(F)F)nn(C)c1Sc1ccc(F)cc1	–	10 µM (active)
Cc1cnc(CNc2nc(-c3cccnc3)nc3ccccc23)cn1	16.9% [at 2.29 µM] (inactive)	–
Cc1cnc(CNc2ccnc(-c3cccc(NS(C)(=O)=O)c3)n2)cn1	16.8% [at 2.29 µM] (inactive)	–
C[N+]1(C)CCC(=C(c2ccccc2)c2ccccc2)CC1	–	inactive

Compound	activity, negative = inhibition	AC50
COc1cccc(NS(=O)(=O)c2ccc3[nH]cc(C(=O)NCCN4CCOCC4)c(=O)c3c2)c1	–	7.94 µM (active)
CC(C)NCCOCCSc1ccc(Cl)cc1	–	inactive
OC1(c2ccc(OC(F)F)cc2)CSC(=Nc2cccnc2)N1C1CC1 (centres undefined)	–	5.01 µM (active)
O=c1c(-c2ccc(O)cc2)coc2cc(O)cc(O)c12	–	inactive
Cc1cc(C)cc(Oc2coc3cc(OC(=O)c4cccs4)ccc3c2=O)c1	–	inactive
CO/N=C/c1ccc(N2CCN(C(=O)c3ccc(Cl)cc3Cl)CC2)c([N+](=O)[O-])c1	–	7.94 µM (active)
COc1ccccc1-c1nc(NCCNC(C)=O)c2ccccc2n1	3.78% [at 2.29 µM] (inactive)	–
O=C(Nc1ccc2c(c1)OCCO2)c1cc2sccc2n1Cc1ccc(F)cc1	–	3.55 µM (active)
NC(=O)C1(N2CCCCC2)CCN(C(=O)c2cccn3c(=O)c4cc(Cl)ccc4nc23)CC1	–	3.98 µM (active)
CNC(=O)[C@H](C)[C@H]1C[C@]1(C)[C@H](NC(=O)OCc1ccccc1)c1ccccc1	–	10 µM (active)
CCCNC(=O)Nc1ccc2c(c1)nc(C)n2C	–	inactive
CCOCC(=O)Nc1cc(C(=O)Nc2ccccc2)ccc1Cl	–	5.62 µM (active)
CCCCCCCCCCCCCC(=O)O[C@H](CC(=O)O)C[N+](C)(C)C	–	inactive
CC(C)(C)c1ccc(COC(=O)CNC(=O)CNC(=O)Cc2ccccc2)cc1	–	inactive
COc1ccc(NC(=O)N2CCC3(CC2)CCN(C(=O)c2cccn2C)CC3)cc1	–	inactive
CN(C)C(=O)c1ccc(-c2ccc3ncnc(N4CCNCC4)c3c2)cc1	6.81% [at 2.29 µM] (inactive)	–
CNCCC=C1c2ccccc2CCc2ccccc21	–	inactive
CO[C@H]1COC(=O)CCC[C@@H](C)[C@H](OC)COC(=O)[C@@H](C)NC(=O)C/C=C\[C@@H]1C	-11.7% [at 11.4 µM] (inactive)	–
CCN(CCCc1ccccc1)CCCc1ccccc1	-2.03% [at 25.6 µM] (inactive)	–
N#Cc1cccc(NC(=O)N2CC3(CCN(C(=O)c4cnccn4)CC3)C2)c1	–	inactive
Cc1ccc(-c2c3c(nc4sc(C(N)=O)c(N)c24)CCC3)cc1	–	8.91 µM (active)
Cc1cc(C)n(Cc2ccc(NC(=O)c3ccc(COc4ccccc4Br)cc3)cc2)n1	–	1.12 µM (active)
Cc1cc(N)c2cc(NC(=O)Nc3ccc4nc(C)cc(N)c4c3)ccc2n1	-18.2% [at 11.4 µM] (inactive)	–
C=CCCC(=O)Nc1nc(C)c(-c2csc(Nc3ccc(Cl)cc3)n2)s1	–	10 µM (active)
NC(=O)OCC(COC(N)=O)c1ccccc1	–	inactive
CC(C)=CCC/C(C)=C/CO/N=C1/C[C@@H](O)[C@@H](O)[C@@H]2[C@@H]3C(=O)N(C4CCCCC4)C(=O)[C@H]3CC[C@@H]12	-8.91% [at 11.4 µM] (inactive)	–

Compound	activity, negative = inhibition	AC50
Cc1cccc(OC2(c3ccccc3)OC(=O)c3ccccc32)c1C (centres undefined)	–	3.16 µM (active)
Cc1c(N(C)C)c(=O)n(-c2ccccc2)n1C	–	inactive
O=C(c1ccccc1)c1c[nH]c(C(=O)NCc2cccnc2)c1	–	11.2 µM (active)
COc1cccc(Nc2ncc3nc(-c4ccc(F)cc4)c(=O)n(C)c3n2)c1	–	inactive
S=C1SCN(C2CCCCCCCCCCC2)CN1C1CCCCCCCCCCC1	-14.2% [at 11.4 µM] (inactive)	–
N[C@@H](C(=O)O)c1ccc(C(=O)O)cc1	–	inactive
CC(C)(C)C(=O)N1CCC(O)(CS(=O)(=O)Cc2ccc(Cl)cc2)CC1	–	inactive
O=C(O)C1CCCCC1C(=O)Nc1ccccc1Cl (centres undefined)	–	inactive
CC(C)CN1CCCC2(CCN(S(=O)(=O)c3ccccc3)CC2)C1	–	inactive
CC(C)(C)c1[nH]nc2c1C(c1ccc(OC(=O)c3ccco3)cc1)C(C#N)=C(N)O2 (centres undefined)	–	4.47 µM (active)
Cc1oc(-c2ccccc2F)nc1CS(=O)(=O)CC(=O)NCCCN(C)C1CCCCC1	–	inactive
C[C@](N)(Cc1ccc(O)c(O)c1)C(=O)O	–	inactive
NC(=O)c1ccccc1-c1nc(-n2ccnc2)c2ccccc2n1	8.72% [at 2.29 µM] (inactive)	–
Cc1ccccc1-c1nccc(NCc2cccs2)n1	-17.9% [at 2.29 µM] (inactive)	–
CCCC1S/C(=N/N=C/c2ccc(OC)cc2)N(Cc2ccc(OC)cc2)C1=O (centres undefined)	–	15.8 µM (active)
O=C(O)CCSCc1ccccc1	24.2% [at 11.4 µM] (inactive)	–
C=CCn1c(COc2ccccc2)nnc1SCC(=O)N/N=C/c1ccc(C)cc1	–	11.2 µM (active)
FC(F)Sc1ccc(N=C2NN=C(c3ccc4c(c3)OCCO4)CS2)cc1	–	22.4 µM (active)
Nc1nc2c(ncn2[C@@H]2C=C[C@@H](CO)C2)c(=O)[nH]1	3.99% [at 11.4 µM] (inactive)	–
COCCNc1cc(-c2ccccc2C(F)(F)F)ncn1	6.38% [at 2.29 µM] (inactive)	–
COc1ccc2[nH]cc(C=O)c2c1	–	inactive
C=CCN1CCN(c2nc3ccccc3nc2C#N)CC1	–	20 µM (active)
O=C(Oc1ccccc1)N1CCC2(CC1)CN(c1ccccn1)C2	–	inactive
CCCN1C2=NCCCN2c2ccccc21	–	inactive
Cc1nn(C)c(Cl)c1NC(=O)OCc1ccc(F)cc1	–	inactive
Cn1cc[nH]c1=S	–	inactive
